D2 ag-1: Beta-Arrestin HTS for Positive Allosteric Modulators of the Human D2 Dopamine Receptor: Agonists; DiscoveRx PathHunter D2 beta-arrestin, luminescence, 90 min; 100% = 57 uM dopamine signal; activation, % (test concentration not listed); 360,000 tested, 0.084% active; AID 624465, 2012; in the data active = activation above about 40%
Target sequence (P14416 whole entry, looked up): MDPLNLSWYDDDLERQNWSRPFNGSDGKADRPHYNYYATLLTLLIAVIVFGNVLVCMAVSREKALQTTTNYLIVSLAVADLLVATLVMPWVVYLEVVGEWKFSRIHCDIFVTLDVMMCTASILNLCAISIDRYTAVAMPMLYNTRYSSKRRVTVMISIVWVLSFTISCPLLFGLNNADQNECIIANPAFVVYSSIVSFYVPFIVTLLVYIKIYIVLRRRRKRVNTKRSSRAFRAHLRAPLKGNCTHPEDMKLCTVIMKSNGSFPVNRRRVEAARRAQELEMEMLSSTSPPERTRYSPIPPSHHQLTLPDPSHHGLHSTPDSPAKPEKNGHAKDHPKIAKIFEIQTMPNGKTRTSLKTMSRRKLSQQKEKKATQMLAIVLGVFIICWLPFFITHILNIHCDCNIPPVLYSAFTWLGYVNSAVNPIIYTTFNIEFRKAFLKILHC
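DiscoveRx PathHunter D2 beta-arrestin cells (2,100/well) attached overnight, then compound-stimulated 90 min at 37 C in HBSS/10 mM HEPES/0.1% Tween-20 buffer; beta-galactosidase complementation read by luminescence after 1 h at ambient temperature. Dopamine 57 uM final (EC100) as control.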
D2 PAM-1: Beta-Arrestin HTS for Positive Allosteric Modulators of the Human D2 Dopamine Receptor: Potentiators | DiscoveRx D2 beta-arrestin cells, luminescence, 90 min; 100% = 57 uM dopamine signal | potentiation, % (no concentration beside the values) | 360,000 tested, 0.23% active; in the data active = potentiation above about 50%
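D2 cells co-treated with compound plus 50 nM dopamine (EC20) for 90 min at 37 deg C to detect potentiation. Beta-arrestin recruitment was read as enzyme-fragment luminescence after 1 h at ambient temperature. Full response was set by 57 uM dopamine.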
D2 antag: HTS Assay for Allosteric Antagonists of the Human D2 Dopamine Receptor: Primary Screen for Antagonists | 340,000 tested, 2% active | D(2) dopamine receptor (Homo sapiens), P14416 | inhibition, % at 10 µM | HEK293 TREx D2 cells, calcium flux, dopamine EC80; in the data active = inhibition above about 30%; inactive = below that, where a call was filed; note: 0% is about no effect
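Antagonism is scored as inhibition of an EC80 dopamine-evoked calcium signal in a force-coupled, tetracycline-inducible HEK293 T-REx D2 line, with compound present 180 s before agonist.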
D2 PAM-2: HTS Assay for Positive Allosteric Modulators of the Human D2 Dopamine Receptor: Primary Screen for Potentiators; potentiation, % at 10 µM; 340,000 tested, 0.34% active; HEK293 T-REx D2, calcium flux, EC20 dopamine potentiation;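 active = potentiation over 3 SD above the plate norm, cut at about 30% in these data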; note: 0% is about no effect
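Calcium flux readout, no-wash dye, 1 read/s. Inducible HEK293 Trex D2 line, overnight 30 C. Compound alone 180 s (agonist flags), then EC20 dopamine, another 180 s to score potentiation.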
D2 ag-2: HTS Assay for Allosteric Agonists of the Human D2 Dopamine Receptor: Primary Screen for Agonists | D(2) dopamine receptor (Homo sapiens), P14416 | HEK293 T-REx D2 cells, calcium flux agonist mode | activation, % at 2 µM | 340,000 tested, 0.53% active | AID 485358, 2010;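 active = activation over 3 SD above normal in the single-dose calcium agonist read, cut at about 30% in these data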; note: 0% is about no effect
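Tetracycline-induced HEK293 T-REx cells with force-coupled D2 receptor, plated overnight at 30 C, loaded with no-wash calcium dye. After a 10 s baseline, compound was pin-added and calcium flux read kinetically for 180 s; calcium rises flagged agonists.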
* = called active by the depositor. This is a sample that favours compounds with a hit; in the whole collection about 2.4% have one here.

How did Cc1ncc(C(=O)O)c(C(=O)O)c1N do in these assays?
D2 ag-1: 8; D2 PAM-1: -18; D2 antag: -31; D2 PAM-2: 35*; D2 ag-2: 0

What do the screens show for `CCCNC(=O)Cn1cc(S(=O)(=O)N2CCCC2)c(S(=O)(=O)N2CCCC2)c1`?
D2 ag-1: -6; D2 PAM-1: -11; D2 antag: 37*; D2 PAM-2: -3; D2 ag-2: 0

How did COc1ccccc1Nc1nn2c(=O)c3ccc(C(=O)NCCC4=CCCCC4)cc3nc2s1 do in these assays?
D2 PAM-2: 1; D2 ag-2: 0

How did COC(=O)CC1Oc2ccc(C)cc2-n2cc(-c3ccc(C)cc3)nc21 (stereo not drawn) do in these assays?
D2 PAM-2: -8; D2 ag-2: 0

What do the screens show for `COc1ccc(C(CNC(=O)C(C)(C)Oc2ccc(Cl)cc2)N2CCOCC2)cc1` (stereo not drawn)?
D2 ag-1: -7; D2 PAM-1: -36

What do the screens show for `COc1ccc(-n2nc([N+](=O)[O-])c(=NCCCN3CCCC3=O)n2O)cc1`?
D2 ag-1: 10; D2 PAM-1: 23; D2 antag: 7; D2 PAM-2: -4; D2 ag-2: -1

How did Cc1cc(F)ccc1NC(=O)C1CCC(CNS(=O)(=O)c2ccc3c(c2)CCCC(=O)N3)CC1 (stereo not drawn) do in these assays?
D2 PAM-2: 3; D2 ag-2: 0

Results for CCN(CC)S(=O)(=O)c1ccc(Cl)c(C(=O)NC2CCN(Cc3ccccc3)CC2)c1 ?
D2 ag-1: -1; D2 PAM-1: -34; D2 antag: 26; D2 PAM-2: -20; D2 ag-2: 0

Results for CC(NC(=O)COC(=O)CCc1ccccc1)c1ccccc1 (stereo not drawn) ?
D2 ag-1: -2; D2 PAM-1: -9; D2 antag: 35*; D2 PAM-2: -25; D2 ag-2: -1

Results for CCOC(=O)c1c(CSc2ccccc2)n(C)c2cc(Br)c(O)c(CN(C)C)c12 ?
D2 ag-1: 1; D2 PAM-1: -4; D2 antag: -6; D2 PAM-2: -3; D2 ag-2: -1

How did Cc1cc(C)cc(NC(=O)CN2C(=O)CCc3cc(S(=O)(=O)N4CCCCC4)ccc32)c1 do in these assays?
D2 PAM-2: 3; D2 ag-2: 3

How did O=C(NCc1cccs1)c1nn(-c2ccccc2F)nc1CO do in these assays?
D2 PAM-2: 16; D2 ag-2: 0

How did O=C(c1cccc(Br)c1)N1CCN(c2ccc(N3CCOCC3)nn2)CC1 do in these assays?
D2 ag-1: -3; D2 PAM-1: -8; D2 antag: 33*; D2 PAM-2: -15; D2 ag-2: 0

What do the screens show for `O=C1N[C@@H](Cc2ccccc2)C(=O)N2CCCC12` (stereo partly drawn)?
D2 ag-1: -3; D2 PAM-1: -6

How did Cc1nc2ccc(S(=O)(=O)NC(C(=O)N3CCN(c4ccc(Cl)cc4)CC3)C(C)C)cc2s1 (stereo not drawn) do in these assays?
D2 PAM-2: 10; D2 ag-2: 0

How did Fc1ccc(N2CCN(c3ncnc4[nH]ncc34)CC2)cc1 do in these assays?
D2 PAM-2: -20; D2 ag-2: 0

How did c1ccc(-c2noc(CN3CCc4sccc4C3)n2)cc1 do in these assays?
D2 ag-1: 2; D2 PAM-1: 10; D2 antag: 35*; D2 PAM-2: 3; D2 ag-2: 0

What do the screens show for `CN1c2ccccc2C(C)(C)C12C=Nc1c(ccc3ccccc13)O2` (stereo not drawn)?
D2 ag-1: inconclusive; D2 PAM-1: 87*; D2 antag: 34*; D2 PAM-2: 1; D2 ag-2: 0

Results for Cc1cc(OCc2cc(C(=O)N3CCN(C)C(=O)[C@@H]3C)no2)cc(C)c1Cl ?
D2 ag-1: 0; D2 PAM-1: -14; D2 antag: 3; D2 PAM-2: 30*; D2 ag-2: 1

Results for COc1ccccc1C1CCN(c2cc(O)ccc2[N+](=O)[O-])CC1 ?
D2 ag-1: -5; D2 PAM-1: -11; D2 antag: 34*; D2 PAM-2: -1; D2 ag-2: 3

How did Cc1cccc(-c2nc3c4ccccc4nc(N4CCN(c5cc(C)ccc5C)CC4)n3n2)c1 do in these assays?
D2 PAM-2: -6; D2 ag-2: 0

How did CC1=CS(=O)(=O)CC1Sc1nc2ccccc2[nH]1 (stereo not drawn) do in these assays?
D2 ag-1: -1; D2 PAM-1: 4; D2 antag: 38*; D2 PAM-2: -7; D2 ag-2: 0

What do the screens show for `Cc1ccc[n+](CC(=O)Nc2cccc([N+](=O)[O-])c2)c1`?
D2 ag-1: -9; D2 PAM-1: -14; D2 antag: 32*; D2 PAM-2: -27; D2 ag-2: -1

Results for COc1ccc(C2=NS(=O)(=O)N(C)C(C(=O)N3CCC(C(N)=O)CC3)=C2)cc1 ?
D2 ag-1: 4; D2 PAM-1: -1; D2 antag: 35*; D2 PAM-2: 0; D2 ag-2: 1

Results for COC(=O)[C@@H]1C[C@@H]2CC[C@@H](O)C[C@@H]2N1Cc1ccc(OC)cc1 ?
D2 ag-1: -2; D2 PAM-1: -4; D2 antag: 39*; D2 PAM-2: 9; D2 ag-2: 1

Results for O=S(=O)(c1cccs1)N1CCN(C/C=C/c2ccccc2)CC1 ?
D2 ag-1: -2; D2 PAM-1: -20; D2 antag: -5; D2 PAM-2: -2; D2 ag-2: 1

How did Cc1cccc(C)c1OCc1cc(=O)n2c(-c3ccccc3)csc2n1 do in these assays?
D2 ag-2: 0

What do the screens show for `CCN1CCSc2ccc(C(=O)NC(C)c3ccccc3)cc21` (stereo not drawn)?
D2 PAM-2: -4; D2 ag-2: -1

What do the screens show for `O=C(NCC1CCCO1)c1ccc(NC(=O)c2cccc(Br)c2)cc1` (stereo not drawn)?
D2 ag-1: 6; D2 PAM-1: 94*

How did Cc1coc2c1c(C)cc1oc(=O)c(CC(=O)NCCCCCC(=O)O)c(C)c12 do in these assays?
D2 ag-1: 1; D2 PAM-1: 7; D2 antag: 2; D2 PAM-2: 46*; D2 ag-2: 0

How did Cc1cccnc1C1=NOC(Cc2ccccc2)C(=O)N1CCOc1ccc(F)cc1 (stereo not drawn) do in these assays?
D2 ag-1: -3; D2 PAM-1: -3
